Rows were chosen to be rich in hits. Some 17% of all compounds tested hit in one or more screens of this group.
HepG2 tox = qHTS for Inhibitors of TGF-b: Cytotox Counterscreen; HepG2 CAGA-GFP viability, ATP luminescence, 18 h; Potency, µM (series often up to 46.1 µM), most hits filed as cytotoxic; 0.76% of 410,000 active; AID 588856, 2011
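HepG2 CAGA-GFP cells (1000/well, DMEM with 1% FBS) received compound, then TGF-beta at 500 pg/mL final, and were incubated 18 hours at 37 degrees C. Viability was read by CellTiter-Glo luminescence. Media-only wells were set as complete cell-killing and DMSO as no toxicity.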
DT40 TDP1 CPT = qHTS for Inhibitors of human tyrosyl-DNA phosphodiesterase 1 (TDP1): qHTS in cells in presence of CPT. chicken DT40 Tdp1-/-;hTDP1 cells + 20 nM CPT, ATP luminescence, 48 h. Potency, µM (series often up to 46.2 µM), actives largely listed as inhibitors. 12% of 420,000 active. AID 686979, 2013; also: nearly all actives have a fitted effect of over 55% in size
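Cell growth measured by CellTiter-Glo luminescence after a minimum 48 h, 37 C compound exposure with 20 nM CPT in Tdp1-knockout DT40 cells stably expressing hTDP1, seeded 400/well; qHTS titration format.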
TGFb inhibitor = qHTS for Inhibitors of TGF-b; Potency, µM (titrated, usually from 46.1 µM), actives largely listed as inhibitors; HepG2 CAGA-GFP TGF-b/SMAD3 reporter, GFP fluorescence, 18 h; TGF-beta stimulated, 500 pg/mL final; 1.2% of 410,000 active; also: nearly all actives have a fitted effect of over 65% in size
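Read-out: total well GFP (ex488/em500-530) summed from mean per-cell fluorescence. Cells: HEPG2 CAGA-GFP, 1% FBS DMEM, 18 h at 37 degrees C with 500 pg/mL final TGF-beta. Unstimulated wells served as the full-inhibition control; stimulated DMSO wells = 0%.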
ATXN viability = Viability Counterscreen for Primary qHTS for Inhibitors of ATXN expression; S2 cells (HEK-293 line with an ATXN2-luciferase reporter) viability, CellTiter-Fluor protease fluorescence, 24 h; Potency, µM (highest dose often 56.7 µM), actives largely listed as cytotoxic; 0.49% of 400,000 active; AID 651635, 2014; also: nearly all actives have a fitted effect of over 40% in size
ATXN2 expr inh = Primary qHTS for Inhibitors of ATXN expression; HEK-293 ATXN2-luciferase reporter, luminescence, 24 h; Potency, µM (series often up to 57 µM), hits mostly inhibitors; 0.72% of 360,000 active; also: nearly all actives have a fitted effect of over 55% in size
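qHTS (up to 57 uM final) was run with 24 h compound exposure of reporter cells at 37 °C. Each well was multiplexed: SteadyGlo luminescence measured ATXN2-luciferase expression after a fluorogenic Gly-Phe-AFC viability readout (25 uM final).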
DT40 TDP1 no CPT = qHTS for Inhibitors of human tyrosyl-DNA phosphodiesterase 1 (TDP1): qHTS in cells in absence of CPT; AID 686978, 2013; 15% of 420,000 active; Potency, µM (titrated, usually from 46.2 µM), most hits filed as inhibitors; DT40 Tdp1-/- hTDP1 cells, no CPT, ATP luminescence, 48 h; also: nearly all actives have a fitted effect of over 55% in size
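Stably hTDP1-transfected Tdp1-null chicken DT40 cells were treated with library compounds minus camptothecin and grown for at least 48 hr at 37 °C, after which cellular ATP was quantified by luminescence.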
Each line names hits and unclear results; the compound was inactive in the other large screens. Calls follow the shape of the dose curve; as a rule, active = well fitted curve in the direction sought with a large enough effect; inconclusive = small, poorly fitted or top-dose-only effect, or another doubt; inactive = no such curve, though single readings can be large; an effect the other way counts as inactive or inconclusive.

O=C(OCC(=O)c1ccc[nH]1)c1ccc(C(F)(F)F)cc1	ATXN viability inconclusive
CCOc1ccc(Sc2cc(C(=O)NC(C)c3ccccc3)c3ccccc3n2)cc1 (stereo not drawn)	DT40 TDP1 CPT inconclusive, DT40 TDP1 no CPT inconclusive (no result: ATXN viability, ATXN2 expr inh)
Cc1cccc(CN2CCN(C3CN(Cc4ccc([N+](=O)[O-])cc4)S(=O)(=O)C3)CC2)c1 (stereo not drawn)	DT40 TDP1 CPT 16µM, TGFb inhibitor inconclusive, DT40 TDP1 no CPT 23µM
Cc1ccc(CNC(=O)C2CCC(=O)N2C(C)C)cc1 (stereo not drawn)	ATXN viability inconclusive
c1csc(-c2nc3ccccn3c2NC2CCCCC2)c1	DT40 TDP1 CPT inconclusive, DT40 TDP1 no CPT inconclusive
Cc1ccc(C(=O)NCc2ccc(F)cc2)cc1NC(=O)c1nsc2ccccc12	DT40 TDP1 CPT inconclusive, TGFb inhibitor inconclusive, ATXN viability inconclusive, DT40 TDP1 no CPT 23µM
Cc1ccc(NS(=O)(=O)c2ccc(C(=O)N3CCC3)cc2)cc1	DT40 TDP1 CPT inconclusive, DT40 TDP1 no CPT inconclusive
COc1ccc(-n2c(CC3C(=O)Nc4ccc(C)cc43)nc3ccccc3c2=O)cc1 (stereo not drawn)	DT40 TDP1 CPT inconclusive, DT40 TDP1 no CPT inconclusive
COC(=O)[C@@]12C[C@@H](CC(=O)NCCCN3CCCC3=O)C(=O)N(Cc3ccccc3)C1=CCC(C)(C)C2	none (no result: HepG2 tox, TGFb inhibitor, ATXN viability, ATXN2 expr inh)
COc1cc(CNC(=O)c2cc(-c3cc(Cl)ccc3C)n[nH]2)cc(OC)c1	DT40 TDP1 CPT 26µM, TGFb inhibitor inconclusive, DT40 TDP1 no CPT inconclusive
CCCCn1c(N)c(N(CC(C)C)C(=O)c2ccc(S(=O)(=O)N3CCCCCC3)cc2)c(=O)[nH]c1=O	DT40 TDP1 no CPT inconclusive
COc1cccc(CN(Cc2ccco2)S(=O)(=O)c2ccc(S(=O)(=O)NCc3ccccc3)cc2)c1OC	DT40 TDP1 CPT 29.1µM, DT40 TDP1 no CPT inconclusive
Cc1cccc(C)c1-n1nnnc1SCc1nc(N)nc(N(C)C)n1	DT40 TDP1 CPT 2.3µM, TGFb inhibitor 5.6µM, DT40 TDP1 no CPT 2.1µM
O=C(Cc1cccc(C(F)(F)F)c1)OCN1C(=O)c2ccccc2C1=O	none
COc1ccc(/C=N/NC(=O)c2ccncc2)cc1CN1CCOCC1	none (no result: ATXN viability)
C=CCN(Cc1ccc(Cl)s1)C(=O)c1cc(S(=O)(=O)N2CCOCC2)ccc1F	DT40 TDP1 CPT 18µM, TGFb inhibitor inconclusive, DT40 TDP1 no CPT 13µM (no result: ATXN2 expr inh)
O=C(COC(=O)C12CC3CC(CC(C3)C1)C2)NNC(=O)c1ccccc1	TGFb inhibitor inconclusive
Cc1ccc2oc(C(=O)Nc3ccc(S(=O)(=O)N4CCCCC4C)cc3)cc(=O)c2c1 (stereo not drawn)	DT40 TDP1 CPT inconclusive, DT40 TDP1 no CPT inconclusive
CCc1ccc(NC(=O)c2sc3ncnc(N(C)C4CCCCC4)c3c2C)cc1	DT40 TDP1 CPT 18.4µM, DT40 TDP1 no CPT 20.6µM
COc1ccc(OC)c(CNc2ncc(-c3ccc(Cl)cc3)n2C)c1	DT40 TDP1 CPT 16µM, DT40 TDP1 no CPT 16µM
O=C(CSc1nnc(CNC(=O)c2c(F)cccc2Cl)o1)NC1CCCC1	none
O=S(=O)(c1ccc(NC(=S)NCc2cccnc2)cc1)N1CCCCC1	DT40 TDP1 CPT 8.2µM, TGFb inhibitor inconclusive, ATXN viability inconclusive, DT40 TDP1 no CPT 6.5µM (no result: ATXN2 expr inh)
CCNC(=O)C1(C)CCCN1C(=O)c1cnc2ccccc2n1 (stereo not drawn)	none
CCCCCCN1C[C@@H](O)[C@H](n2cc(COC(=O)c3ccccc3)nn2)C[C@@H]1c1ccccc1	DT40 TDP1 CPT inconclusive, DT40 TDP1 no CPT inconclusive
CCCCNC(=O)[C@@H]1CC=C[C@@H]2CCN(Cc3ccccc3)C(=O)[C@@H]21	none (no result: ATXN viability, ATXN2 expr inh)
COCCCN=Cc1c(C)[nH]n(-c2ccc(Br)cc2Br)c1=O	none
CCOC(=S)SCC(=O)Nc1nc(-c2ccccc2)cs1	DT40 TDP1 CPT 2.9µM, TGFb inhibitor inconclusive, ATXN viability inconclusive, DT40 TDP1 no CPT 2.6µM
Cc1ccc2c(c1)C(c1ccc(F)cc1)N(C(=O)COc1ccc(Cl)cc1Cl)CC(=O)N2 (stereo not drawn)	DT40 TDP1 CPT 21µM, TGFb inhibitor inconclusive, ATXN viability inconclusive, ATXN2 expr inh inconclusive, DT40 TDP1 no CPT inconclusive
CCOC(=O)N1CCC(NC(=O)c2cc3c(-c4ccccc4F)nn(C)c3s2)CC1	DT40 TDP1 CPT 13µM, DT40 TDP1 no CPT 8.2µM
O=C(COC(=O)c1cccs1)NC1CCCCC1	none
CC(=O)C1=CCC(c2ccccc2)N(S(=O)(=O)c2ccc(Cl)cc2)C1 (stereo not drawn)	DT40 TDP1 CPT inconclusive, TGFb inhibitor inconclusive, DT40 TDP1 no CPT 15µM
CCOc1ccc(N(C(=O)c2ccccc2F)S(=O)(=O)c2ccc3c(c2)n(C)c(=O)n3C)cc1	none
CCN(CC)c1nc2c(c(=O)[nH]c(=O)n2C)n1CCCc1ccccc1	DT40 TDP1 CPT inconclusive, DT40 TDP1 no CPT 10.3µM
CC(=O)c1cccc(NC(=O)c2sc(-n3nc(C)c(Cc4ccc5c(c4)OCO5)c3C)nc2C)c1	DT40 TDP1 CPT 15µM, TGFb inhibitor inconclusive, DT40 TDP1 no CPT 15µM (no result: ATXN viability, ATXN2 expr inh)
COc1cccc(CN(C)CC2CCCN(CCc3ccccc3C)C2)c1 (stereo not drawn)	DT40 TDP1 CPT inconclusive, TGFb inhibitor inconclusive, DT40 TDP1 no CPT 18.4µM (no result: ATXN2 expr inh)
COc1ccc(O)c(C(=O)CC(=O)c2ccccc2C)c1	DT40 TDP1 CPT 7.3µM, TGFb inhibitor inconclusive, DT40 TDP1 no CPT 5.8µM
COc1ccccc1Nc1ncc2c(n1)CCN(CC(C)C)C2	DT40 TDP1 CPT inconclusive, DT40 TDP1 no CPT inconclusive
CCc1ccc(C(=O)OCC(=O)Nc2c(C)n(C)n(-c3ccccc3)c2=O)cc1	none (no result: ATXN2 expr inh)
CCOc1ccc(-c2c(C)nn3c(C)c(C(=O)NCCc4ccccc4)cnc23)cc1OCC	DT40 TDP1 CPT inconclusive, DT40 TDP1 no CPT 5.2µM
CC(Nc1ccc(-c2nc(-c3cccnc3)no2)cc1[N+](=O)[O-])c1ccccc1 (stereo not drawn)	TGFb inhibitor inconclusive
COc1cccc(C=Nc2ccccc2C(=O)Nc2ccccc2)c1O	none
CCCOC(=O)C[N+](C)(C)CCOC1CC2CCC1(C)C2(C)C (stereo not drawn)	DT40 TDP1 CPT 8.2µM, DT40 TDP1 no CPT 4.6µM
Cc1ccc(Cl)cc1N1CCN(S(=O)(=O)c2ccc3oc(=O)c4ncn(C)c4c3c2)CC1	none

Source: PubChem (National Center for Advancing Translational Sciences (NCATS))
